Test [1] is described as follows: qHTS assay to identify small molecule antagonists of the glucocorticoid receptor (GR) signaling pathway - cell viability counter screen (AID 720693). Note: nearly all actives have a fitted effect of over 55% in size. Note: potency is the fitted concentration of half-maximal effect. In general terms: Quantitative high-throughput screening tests each substance at several concentrations.
Test [2] can be described thus: qHTS assay for identifying genotoxic compounds that show differential cytotoxicity against isogenic chicken DT40 cell lines with known DNA damage response pathways - wild type cell line (AID 743012). Note: nearly all actives have a fitted effect of over 60% in size. Note: potency is the fitted concentration of half-maximal effect. In short, it runs like this:
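Wild type DT40, 300 cells/well, ~0.5 h settle at 37 C/5% CO2; compounds in DMSO added by pintool; 40 h at 37 C/5% CO2; CellTiter-Glo, 30 min RT; luminescence.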

Test [3] is described as follows: qHTS assay for identifying genotoxic compounds that show differential cytotoxicity against isogenic chicken DT40 cell lines with known DNA damage response pathways - Rev3 mutant cell line (AID 743014). Note: nearly all actives have a fitted effect of over 55% in size. Note: potency is the fitted concentration of half-maximal effect.
Test [4] is described as follows: qHTS assay for identifying genotoxic compounds that show differential cytotoxicity against isogenic chicken DT40 cell lines with known DNA damage response pathways - Rad54/Ku70 mutant cell line (AID 743015). Note: nearly all actives have a fitted effect of over 60% in size. Note: potency is the fitted concentration of half-maximal effect.
For test [5], the target named is Androgen receptor (Homo sapiens) (UniProt P10275). In words: qHTS assay to identify small molecule agonists of the androgen receptor (AR) signaling pathway using the MDA cell line (AID 743040; note: nearly all actives have a fitted effect of over 20% in size; note: potency is the fitted concentration of half-maximal effect). Put shortly:
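Luminescence from ONE-Glo, read after 30 min at room temperature, reflects MMTV-driven luciferase in MDA-kb2 cells (AR- and GR-responsive). Treatment lasted 16 h at 37C, 0% CO2.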

Test [6] in a line: qHTS assay to identify small molecule antagonists of the androgen receptor (AR) signaling pathway using the MDA cell line - cell viability counter screen (AID 743041; note: nearly all actives have a fitted effect of over 45% in size; note: potency is the fitted concentration of half-maximal effect). Put shortly: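 Viability counter screen run alongside the AR antagonist reporter: cells seeded 5 h before compound, R1881 added, 16 h incubation at 37C without CO2, fluorescent CellTiter-Fluor signal quantified.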

Test [7] deals with Androgen receptor (Homo sapiens) (UniProt P10275). Description: qHTS assay to identify small molecule antagonists of the androgen receptor (AR) signaling pathway (AID 743035; active = well fitted inhibition curve with a large enough effect in the signal ratio in the repeat runs, not every such curve was filed as active; the % refers to the signal ratio; note: potency is the fitted concentration of half-maximal effect). In short, it runs like this: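 Fluorescence from a beta-lactamase FRET substrate (LiveBLAzer B/G, 2 h, room temperature) measured inhibition of R1881-stimulated signaling in GeneBLAzer AR-UAS-bla HEK293 cells exposed to compound for 16 h at 37C.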
Sequence of Androgen receptor (Homo sapiens) (P10275 whole entry, looked up): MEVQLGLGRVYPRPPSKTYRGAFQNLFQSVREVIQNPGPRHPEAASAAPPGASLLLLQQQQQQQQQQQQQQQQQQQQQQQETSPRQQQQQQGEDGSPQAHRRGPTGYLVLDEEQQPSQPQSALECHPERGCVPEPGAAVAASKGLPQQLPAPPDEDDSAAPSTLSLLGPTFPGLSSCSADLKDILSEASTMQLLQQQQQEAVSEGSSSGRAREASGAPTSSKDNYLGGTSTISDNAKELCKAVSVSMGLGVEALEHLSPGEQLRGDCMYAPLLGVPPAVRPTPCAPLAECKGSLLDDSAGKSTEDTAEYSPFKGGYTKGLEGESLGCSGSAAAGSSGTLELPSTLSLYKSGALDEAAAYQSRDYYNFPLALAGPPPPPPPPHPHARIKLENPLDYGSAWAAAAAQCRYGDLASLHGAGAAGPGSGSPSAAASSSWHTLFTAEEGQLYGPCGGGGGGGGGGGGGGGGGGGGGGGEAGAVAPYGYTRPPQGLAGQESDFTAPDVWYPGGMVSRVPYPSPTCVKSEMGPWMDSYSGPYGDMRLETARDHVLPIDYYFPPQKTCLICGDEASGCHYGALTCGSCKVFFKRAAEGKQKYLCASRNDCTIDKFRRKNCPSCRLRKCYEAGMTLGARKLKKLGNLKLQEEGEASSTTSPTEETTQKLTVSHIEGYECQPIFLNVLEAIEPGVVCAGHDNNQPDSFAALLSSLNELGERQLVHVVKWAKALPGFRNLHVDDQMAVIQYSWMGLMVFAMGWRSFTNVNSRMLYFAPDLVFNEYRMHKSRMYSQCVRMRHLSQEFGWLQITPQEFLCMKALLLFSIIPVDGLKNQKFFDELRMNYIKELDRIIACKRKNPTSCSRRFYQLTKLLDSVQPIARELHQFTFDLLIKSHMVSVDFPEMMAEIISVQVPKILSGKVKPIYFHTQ

For test [8] the target is unchanged. Description: qHTS assay to identify small molecule agonists of the androgen receptor (AR) signaling pathway (AID 743036; active = well fitted activation curve with a large enough effect in the signal ratio in the repeat runs, with a control signal flat, not every such curve was filed as active; the % refers to the signal ratio). In short, it runs like this: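 Cell-based FRET reporter assay: HEK293 line with a UAS-beta-lactamase construct, compounds added in DMSO, 16 h exposure at 37C, then 2 h substrate step at room temperature and fluorescence intensity read.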
Test [9] shares this target. In words: qHTS assay to identify small molecule antagonists of the androgen receptor (AR) signaling pathway using the MDA cell line (AID 743042; note: nearly all actives have a fitted effect of over 55% in size; note: potency is the fitted concentration of half-maximal effect). Put shortly: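 MDA-kb2 cells (human breast carcinoma, stably carrying an MMTV-luciferase reporter responsive to AR and GR) were plated at 3,000 cells/well and preincubated 5 hr at 37C, then given compound plus R1881 agonist for 16 h. ONE-Glo luminescence was read.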

Records with an inconclusive call do not appear. Activity calls are given as the source filed them. Unless noted, calls come from the whole dose curve; as a rule, active = well fitted curve in the direction sought with a large enough effect in the repeat runs; inconclusive = weak or mixed curves; inactive = no such curve, though single readings can be large; an effect the other way counts as inactive or inconclusive.

Regarding `N#Cc1ccc2c(c1)N(CCCN1CCC(O)CC1)c1ccccc1S2`, the Potency result in [1] and in [5] was “inactive” in each case. The Potency is 18.8 µM (active) in [2], 26.6 µM (active) in [3] and 21.1 µM (active) in test [4].

In the case of `CC(=O)c1ccc2c(c1)N(CCCN1CCN(CCO)CC1)c1ccccc1S2`, the Potency entry in test [1] and in [6] was “inactive” in each case. The Potency was 13.3 µM (active) in test [2], 26.6 µM (active) in [3] and 21.1 µM (active) in test [4].

Turning to `Cc1cc(-n2c(=O)[nH]c(=O)n(C)c2=O)ccc1Oc1ccc(S(=O)(=O)C(F)(F)F)cc1`, the Potency entry in [1] and in test [6] was “inactive” in each case. Moreover, the Potency in test [2], in [3] and in [4] was 26.6 µM (active) each time.

Consider `O=C(O)C1CCCN1` (centres undefined), for which the Potency result in [1], in [2], in test [3], in test [4] and in [6] was “inactive” in each case.

For `CCCCCCCCCCCCCC[n+]1ccc(C)cc1`, the Potency is 21.3 µM (active) in test [1]; 0.188 µM (active) in [2]; 0.335 µM (active) in test [3]; 0.266 µM (active) in test [4]; 9.52 µM (active) in test [7]; 5.96 µM (active) in test [9]. For the same compound, the Potency entry in test [8] and in test [5] was “inactive” each time.

For `CCCCCCCCCCCCCCCC(=O)OCC(COC(=O)CCCCCCCCCCCCCCC)OC(=O)CCCCCCCCCCCCCCC`, the Potency result in test [1], in [2], in test [3], in [4] and in [6] was “inactive” each time.

`CN(C)CC/C=C1/c2ccccc2CSc2ccccc21`: the Potency entry in test [1], in [8], in [5], in [6] and in [9] was “inactive” throughout. Moreover, the Potency in test [2] is 11.4 µM (active); in [3], 12.7 µM (active); in [4], 12.7 µM (active).

Turning to `CN(C)c1ccc(C(=C2C=CC(=[N+](C)C)C=C2)c2c(O)c(S(=O)(=O)[O-])cc3cc(S(=O)(=O)O)ccc23)cc1`, the Potency result in test [1], in test [7], in test [8] and in test [5] was “inactive” throughout. Further, the Potency in test [2] is 11.9 µM (active); in test [3], 10.6 µM (active); in test [4], 13.3 µM (active); in [9] it was 11.9 µM (active).

Regarding `CCCCCCCCCCCCCCCCCC(=O)OC[C@@H](O)[C@H]1OC[C@H](O)[C@H]1O`, the Potency result in test [1], in test [2], in test [3], in test [4], in [7] and in test [8] was “inactive” in each case. For the same compound, the Potency entry in test [5], in [6] and in test [9] was “inactive” each time.

As for `O=P(O)(O)OC(Cn1cncn1)(Cn1cncn1)c1ccc(F)cc1F`, the Potency result in [1], in [2], in test [3], in test [4], in [7] and in test [5] was “inactive” in each case. Besides, the Potency result in [6] and in test [9] was “inactive” throughout.

In the case of `NC(Cc1ccccc1)C(=O)O` (centres undefined), the Potency result in [1], in [2], in test [3], in test [4] and in [6] was “inactive” each time.

Turning to `CCCCCCCCCCCCCCCCCCCCCC(=O)Nc1ccn([C@@H]2O[C@H](CO)[C@@H](O)[C@@H]2O)c(=O)n1`, the Potency entry in test [1], in test [8], in test [5], in test [6] and in test [9] was “inactive” in each case. The Potency is 18.8 µM (active) in test [2], 23.7 µM (active) in test [3] and 26.6 µM (active) in [4].

Take `C[C@H](CCCC(C)(C)O)[C@H]1CC[C@H]2[C@@H]3CC=C4C[C@@H](O)CC[C@]4(C)[C@H]3CC[C@]12C`: the Potency entry in test [1], in test [5], in test [6] and in test [9] was “inactive” in each case. Further, the Potency in test [2] was 1.68 µM (active); in test [3], 0.211 µM (active); in test [4], 10.6 µM (active).

For the compound `OCCN1CCN(CC/C=C2/c3ccccc3Sc3ccc(Cl)cc32)CC1`, the Potency result in test [1], in test [7], in test [8], in test [5], in [6] and in test [9] was “inactive” throughout. Further, the Potency was 9.02 µM (active) in test [2], 11.4 µM (active) in test [3] and 11.4 µM (active) in [4].

For the compound `CCN(CC)CCOCCOC(=O)C(CC)(CC)c1ccccc1`, the Potency result in [1] and in test [6] was “inactive” each time. Besides, the Potency is 3.35 µM (active) in test [2], 1.88 µM (active) in test [3] and 4.73 µM (active) in test [4].

With `O=C(O)C1=C(CSc2nnnn2CS(=O)(=O)O)CS[C@@H]2[C@H](NC(=O)[C@H](O)c3ccccc3)C(=O)N12`, the Potency result in [1], in test [2], in test [3], in test [4], in test [7] and in test [8] was “inactive” throughout. Besides, the Potency result in test [6] and in [9] was “inactive” throughout. Moreover, in test [5], the Potency was 26.6 µM (active).

Regarding `Cc1cc(-c2ccc(N=Nc3c(S(=O)(=O)O)cc4cc(S(=O)(=O)O)cc(N)c4c3O)c(C)c2)ccc1N=Nc1c(S(=O)(=O)O)cc2cc(S(=O)(=O)O)cc(N)c2c1O`, in [1], the Potency result was “inactive”. For the same compound, the Potency in [2] is 9.44 µM (active); in test [3], 7.5 µM (active); in test [4], 10.6 µM (active); in test [6], 13.3 µM (active).

For `Cn1nnnc1SCC1=C(C(=O)O)N2C(=O)[C@@H](NC(=O)[C@H](O)c3ccccc3)[C@H]2SC1`, the Potency entry in [1], in [2], in [3], in test [4] and in [6] was “inactive” throughout.

Source of the values: PubChem BioAssay (Tox21).
